Assay [1] is described as follows: CEETOX_H295R_PROG: CeeTox H295R High-throughput Steroidogenesis Assay for Progesterone (PROG) (AID 2283442).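 On AC50: human H295R adrenal cells primed with 10 µM forskolin before dosing; progesterone secreted into medium by H295R cells measured by HPLC-MS/MS.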 Particulars: actives raise or lower the signal. The gist of the method: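 Steps: seed H295R cells and let them adhere overnight; prime 48 h with 10 uM forskolin; dose with compound in DMSO at 0.1% final for 48 h; extract medium steroids with MTBE; measure progesterone by LC-MS/MS. MTT viability was run in the same wells.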

Read-out in assay [2]: Tumor necrosis factor receptor superfamily member 6 (Homo sapiens) (UniProt P25445)
Nature of the assay: LTEA_HepaRG_FAS: Life Technologies and Expression Analysis (LTEA) Assay for Fas cell surface death receptor (FAS) using HepaRG (AID 2283447). Conditions: mRNA level, 48 h; actives raise or lower the signal. The gist of the method:
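Differentiated HepaRG cells in serum-free induction medium were exposed 48 h to 8 half-log concentrations up to 100 uM in 0.5% DMSO, in duplicate. FAS mRNA was measured by qRT-PCR normalised to ACTB, GAPDH and POLR2A; bidirectional fit versus DMSO.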

Read-out in assay [3]: Fatty acid synthase (Homo sapiens) (UniProt P49327)
Briefly: LTEA_HepaRG_FASN: Life Technologies and Expression Analysis (LTEA) Assay for Fatty Acid Synthase (FASN) using HepaRG (AID 2283448).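 On AC50: differentiated human HepaRG liver cells in serum-free induction medium.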 Conditions: mRNA level, 48 h; actives raise or lower the signal. The gist of the method: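 HepaRG, 48 h exposure, 8-pt half-log series top 100 uM, 0.5% DMSO vehicle, duplicates. Readout: FASN transcript by Fluidigm qRT-PCR; housekeeping-normalized; bidirectional curve fit vs DMSO baseline.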

Read-out in assay [4]: Cyclin D2 (CCND2), CCND2 (gene 894)
Nature of the assay: LTEA_HepaRG_CCND2: Life Technologies and Expression Analysis (LTEA) Assay for Cyclin D2 (CCND2) using HepaRG (AID 2283449).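 Further: CCND2 transcript measured by TaqMan qRT-PCR and normalised to three housekeeping genes.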 Conditions: mRNA level, 48 h; actives raise or lower the signal. The gist of the method:
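HepaRG, 48 h dosing, 8-pt half-log curve from 100 uM, 0.5% DMSO; duplicate wells. Readout: CCND2 transcript by microfluidic qRT-PCR, housekeeping-normalised; bidirectional fit vs DMSO baseline.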

Read-out in assay [5]: Cyclin Dependent Kinase Inhibitor 1A (CDKN1A), CDKN1A (gene 1026)
Nature of the assay: LTEA_HepaRG_CDKN1A: Life Technologies and Expression Analysis (LTEA) Assay for Cyclin Dependent Kinase Inhibitor 1A (CDKN1A) using HepaRG (AID 2283450). Particulars: mRNA level, 48 h; actives raise or lower the signal. The method, boiled down: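 Read-out is CDKN1A mRNA by TaqMan qRT-PCR, normalized to three housekeeping genes and fitted in both directions against the DMSO baseline. Human HepaRG cells were treated 48 h with test chemicals up to 100 uM in half-log steps, 0.5% DMSO.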

Read-out in assay [6]: Cyclin D1 (CCND1), CCND1 (gene 595)
Briefly: LTEA_HepaRG_CCND1: Life Technologies and Expression Analysis (LTEA) Assay for Cyclin D1 (CCND1) using HepaRG (AID 2283451).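 On AC50: differentiated human HepaRG liver cells in serum-free induction medium.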 Particulars: mRNA level, 48 h; actives raise or lower the signal. The method, boiled down:
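HepaRG plated 48 h, medium switched to serum-free induction medium, chemicals added in duplicate (top 100 uM, half-log steps, 0.5% DMSO) for 48 h, cells lysed, RNA measured by TaqMan qRT-PCR.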

Read-out in assay [7]: catalase (CAT), CAT (gene 847)
Nature of the assay: LTEA_HepaRG_CAT: Life Technologies and Expression Analysis (LTEA) Assay for catalase (CAT) using HepaRG (AID 2283452). Particulars: mRNA level, 48 h; actives raise or lower the signal. The gist of the method:
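HepaRG cells in serum-free induction medium, 0.5% DMSO vehicle, exposed 48 h in duplicate over 8 half-log concentrations from 100 uM. CAT mRNA measured by qRT-PCR, normalized to ACTB, GAPDH, POLR2A; bidirectional fit versus DMSO.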

Read-out in assay [8]: Cytochrome P450 (CYP1A1), CYP1A1 (gene 1543)
Nature of the assay: LTEA_HepaRG_CYP1A1: Life Technologies and Expression Analysis (LTEA) Assay for Cytochrome P450 (CYP1A1) using HepaRG (AID 2283454). Particulars: mRNA level, 48 h; actives raise or lower the signal. The gist of the method:
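HepaRG, 48 h post-plating switched to serum-free induction medium; 8-pt conc-response (top 100 uM, half-log, 0.5% DMSO), duplicates, 48 h. Lysis in RLT, TaqMan qRT-PCR for CYP1A1; gain or loss vs DMSO.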

Read-out in assay [9]: growth arrest and DNA damage 45 (GADD45A), GADD45A (gene 1647)
Briefly: LTEA_HepaRG_GADD45A: Life Technologies and Expression Analysis (LTEA) Assay for growth arrest and DNA damage 45 (GADD45A) using HepaRG (AID 2283458). Conditions: mRNA level, 48 h; actives raise or lower the signal. The gist of the method: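 HepaRG, 48 h exposure, 8 conc. (top 100 uM, half-log steps), 0.5% DMSO vehicle, duplicates. Read-out: qRT-PCR mRNA level, housekeeping-normalized (ACTB/GAPDH/POLR2A). Curves fit bidirectionally vs DMSO baseline.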

Read-out in assay [10]: Forkhead box O3 (FOXO3), FOXO3 (gene 2309)
Briefly: LTEA_HepaRG_FOXO3: Life Technologies and Expression Analysis (LTEA) Assay for Forkhead box O3 (FOXO3) using HepaRG (AID 2283459). Particulars: mRNA level, 48 h; actives raise or lower the signal. The method, boiled down: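 qRT-PCR readout of FOXO3 transcript, normalized to three housekeeping genes (ACTB, GAPDH, POLR2A); gain or loss fitted against 0.5% DMSO vehicle. HepaRG cells, 48 h chemical exposure, 8-point half-log series, top 100 uM.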

Read-out in assay [11]: ABC Transporter (ABCB1), ABCB1 (gene 5243)
Nature of the assay: LTEA_HepaRG_ABCB1: Life Technologies and Expression Analysis (LTEA) Assay for ABC Transporter (ABCB1) using HepaRG (AID 2283460). Conditions: mRNA level, 48 h; actives raise or lower the signal. The gist of the method:
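HepaRG, 48 h exposure, 8-pt half-log series from 100 uM, 0.5% DMSO vehicle, duplicates. Readout: ABCB1 transcript by Fluidigm TaqMan qRT-PCR, housekeeping-normalized; bidirectional curve fit vs DMSO baseline.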

Read-out in assay [12]: growth arrest and DNA damage 45 (GADD45B), GADD45B (gene 4616)
Nature of the assay: LTEA_HepaRG_GADD45B: Life Technologies and Expression Analysis (LTEA) Assay for growth arrest and DNA damage 45 (GADD45B) using HepaRG (AID 2283461). Conditions: mRNA level, 48 h; actives raise or lower the signal. The method, boiled down: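 HepaRG, ~100,000 cells/well, 48 h plating; serum-free induction medium; cpd 100 uM top, half-log x8, 0.5% DMSO, duplicate, 48 h; lysis in RLT, RNA isolation, qRT-PCR; norm ACTB/GAPDH/POLR2A; bidirectional fit vs DMSO.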

Read-out in assay [13]: ABC Transporter (ABCC3), ABCC3 (gene 8714)
Briefly: LTEA_HepaRG_ABCC3: Life Technologies and Expression Analysis (LTEA) Assay for ABC Transporter (ABCC3) using HepaRG (AID 2283462). Conditions: mRNA level, 48 h; actives raise or lower the signal. The gist of the method: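 Human HepaRG, 48 h dosing, 8-pt half-log series from 100 uM, 0.5% DMSO vehicle, duplicates. ABCC3 mRNA by TaqMan qRT-PCR, housekeeping-normalized; bidirectional curve fit vs DMSO.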

Read-out in assay [14]: ABC Transporter (ABCB11), ABCB11 (gene 8647)
Briefly: LTEA_HepaRG_ABCB11: Life Technologies and Expression Analysis (LTEA) Assay for ABC Transporter (ABCB11) using HepaRG (AID 2283463). Particulars: mRNA level, 48 h; actives raise or lower the signal. The gist of the method:
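HepaRG, 48 h exposure, 8-pt half-log CRC top 100 uM, 0.5% DMSO vehicle, duplicates. Readout: TaqMan qRT-PCR of ABCB11 mRNA, housekeeping-normalized (ACTB/GAPDH/POLR2A). Bidirectional fit vs DMSO baseline.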

Read-out in assay [15]: Broad substrate specificity ATP-binding cassette transporter ABCG2 (Homo sapiens) (UniProt Q9UNQ0)
Briefly: LTEA_HepaRG_ABCG2: Life Technologies and Expression Analysis (LTEA) Assay for ABC Transporter (ABCG2) using HepaRG (AID 2283465). Conditions: mRNA level, 48 h; actives raise or lower the signal. The method, boiled down: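 HepaRG, 48 h exposure, 8-pt half-log series from 100 uM, 0.5% DMSO vehicle, duplicates. Readout: ABCG2 transcript by qRT-PCR (Fluidigm array), housekeeping-normalized; bidirectional curve fit relative to DMSO baseline.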

Read-out in assay [16]: CFLAR gene, CFLAR (gene 8837)
Nature of the assay: LTEA_HepaRG_CFLAR: Life Technologies and Expression Analysis (LTEA) Assay for CFLAR gene using HepaRG (AID 2283455). Particulars: mRNA level, 48 h; actives raise or lower the signal. The method, boiled down: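 qRT-PCR read-out (Fluidigm/TaqMan) of CFLAR mRNA, normalized to three housekeeping genes, in differentiated human HepaRG cells after 48 h chemical exposure; 8-point half-log series from 100 uM in 0.5% DMSO; bidirectional curve fitting versus DMSO.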

Read-out in assay [17]: Forkhead box O1 (FOXO1), FOXO1 (gene 2308)
Briefly: LTEA_HepaRG_FOXO1: Life Technologies and Expression Analysis (LTEA) Assay for Forkhead box O1 (FOXO1) using HepaRG (AID 2283456). Particulars: mRNA level, 48 h; actives raise or lower the signal. The method, boiled down: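 HepaRG, 48 h exposure, 8-pt half-log series from 100 uM in 0.5% DMSO, duplicates; Fluidigm qRT-PCR mRNA, housekeeping-normalised; bidirectional fit vs DMSO baseline.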

Read-out in assay [18]: ABC Transporter (ABCC2), ABCC2 (gene 1244)
Briefly: LTEA_HepaRG_ABCC2: Life Technologies and Expression Analysis (LTEA) Assay for ABC Transporter (ABCC2) using HepaRG (AID 2283464). Particulars: mRNA level, 48 h; actives raise or lower the signal. The method, boiled down: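 HepaRG, 48 h post-plating; serum-free induction medium; cpd 8-pt, 100 uM top, half-log, 0.5% DMSO, duplicate, 48 h. Readout: ABCC2 mRNA by qRT-PCR, norm. ACTB/GAPDH/POLR2A. Bidirectional fit vs DMSO baseline.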

Read-out in assay [19]: flavin-containing dimethylaniline monooxygenases 3 (FMO3), FMO3 (gene 2328)
Nature of the assay: LTEA_HepaRG_FMO3: Life Technologies and Expression Analysis (LTEA) Assay for flavin-containing dimethylaniline monooxygenases 3 (FMO3) using HepaRG (AID 2283453). Conditions: mRNA level, 48 h; actives raise or lower the signal. The method, boiled down: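 Eight-point concentration-response in serum-free HepaRG cultures (top 100 uM, 0.5% DMSO, 48 h). Read-out: FMO3 mRNA level normalized to three endogenous control genes, fitted bidirectionally versus vehicle.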

Results on 5 compounds are retold here after PubChem BioAssay (EPA / NIEHS).

Active and inactive are the calls of the source. How the source made its calls: active means hit-call score of the fitted dose curve at least 0.9, where 1 is the maximum; inactive means score below 0.9.

Chain of Broad substrate specificity ATP-binding cassette transporter ABCG2 (Homo sapiens) (Q9UNQ0 whole entry, looked up): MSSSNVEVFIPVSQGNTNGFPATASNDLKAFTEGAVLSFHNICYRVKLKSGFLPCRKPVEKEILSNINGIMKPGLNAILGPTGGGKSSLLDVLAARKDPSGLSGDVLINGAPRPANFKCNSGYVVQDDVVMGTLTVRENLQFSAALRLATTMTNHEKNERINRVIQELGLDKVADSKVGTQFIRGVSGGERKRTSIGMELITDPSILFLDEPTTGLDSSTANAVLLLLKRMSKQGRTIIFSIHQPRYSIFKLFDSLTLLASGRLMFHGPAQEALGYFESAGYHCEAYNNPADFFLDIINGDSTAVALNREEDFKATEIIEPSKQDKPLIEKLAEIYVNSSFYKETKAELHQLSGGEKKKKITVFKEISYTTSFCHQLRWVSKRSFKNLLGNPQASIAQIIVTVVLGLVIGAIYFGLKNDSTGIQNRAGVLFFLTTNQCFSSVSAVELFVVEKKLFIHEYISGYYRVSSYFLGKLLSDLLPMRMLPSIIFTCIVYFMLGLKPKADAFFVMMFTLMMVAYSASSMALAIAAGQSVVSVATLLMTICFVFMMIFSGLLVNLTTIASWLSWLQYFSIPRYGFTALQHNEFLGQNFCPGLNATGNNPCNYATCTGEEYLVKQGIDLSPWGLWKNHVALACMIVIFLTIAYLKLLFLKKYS
Chain of Fatty acid synthase (Homo sapiens) (P49327 whole entry, looked up): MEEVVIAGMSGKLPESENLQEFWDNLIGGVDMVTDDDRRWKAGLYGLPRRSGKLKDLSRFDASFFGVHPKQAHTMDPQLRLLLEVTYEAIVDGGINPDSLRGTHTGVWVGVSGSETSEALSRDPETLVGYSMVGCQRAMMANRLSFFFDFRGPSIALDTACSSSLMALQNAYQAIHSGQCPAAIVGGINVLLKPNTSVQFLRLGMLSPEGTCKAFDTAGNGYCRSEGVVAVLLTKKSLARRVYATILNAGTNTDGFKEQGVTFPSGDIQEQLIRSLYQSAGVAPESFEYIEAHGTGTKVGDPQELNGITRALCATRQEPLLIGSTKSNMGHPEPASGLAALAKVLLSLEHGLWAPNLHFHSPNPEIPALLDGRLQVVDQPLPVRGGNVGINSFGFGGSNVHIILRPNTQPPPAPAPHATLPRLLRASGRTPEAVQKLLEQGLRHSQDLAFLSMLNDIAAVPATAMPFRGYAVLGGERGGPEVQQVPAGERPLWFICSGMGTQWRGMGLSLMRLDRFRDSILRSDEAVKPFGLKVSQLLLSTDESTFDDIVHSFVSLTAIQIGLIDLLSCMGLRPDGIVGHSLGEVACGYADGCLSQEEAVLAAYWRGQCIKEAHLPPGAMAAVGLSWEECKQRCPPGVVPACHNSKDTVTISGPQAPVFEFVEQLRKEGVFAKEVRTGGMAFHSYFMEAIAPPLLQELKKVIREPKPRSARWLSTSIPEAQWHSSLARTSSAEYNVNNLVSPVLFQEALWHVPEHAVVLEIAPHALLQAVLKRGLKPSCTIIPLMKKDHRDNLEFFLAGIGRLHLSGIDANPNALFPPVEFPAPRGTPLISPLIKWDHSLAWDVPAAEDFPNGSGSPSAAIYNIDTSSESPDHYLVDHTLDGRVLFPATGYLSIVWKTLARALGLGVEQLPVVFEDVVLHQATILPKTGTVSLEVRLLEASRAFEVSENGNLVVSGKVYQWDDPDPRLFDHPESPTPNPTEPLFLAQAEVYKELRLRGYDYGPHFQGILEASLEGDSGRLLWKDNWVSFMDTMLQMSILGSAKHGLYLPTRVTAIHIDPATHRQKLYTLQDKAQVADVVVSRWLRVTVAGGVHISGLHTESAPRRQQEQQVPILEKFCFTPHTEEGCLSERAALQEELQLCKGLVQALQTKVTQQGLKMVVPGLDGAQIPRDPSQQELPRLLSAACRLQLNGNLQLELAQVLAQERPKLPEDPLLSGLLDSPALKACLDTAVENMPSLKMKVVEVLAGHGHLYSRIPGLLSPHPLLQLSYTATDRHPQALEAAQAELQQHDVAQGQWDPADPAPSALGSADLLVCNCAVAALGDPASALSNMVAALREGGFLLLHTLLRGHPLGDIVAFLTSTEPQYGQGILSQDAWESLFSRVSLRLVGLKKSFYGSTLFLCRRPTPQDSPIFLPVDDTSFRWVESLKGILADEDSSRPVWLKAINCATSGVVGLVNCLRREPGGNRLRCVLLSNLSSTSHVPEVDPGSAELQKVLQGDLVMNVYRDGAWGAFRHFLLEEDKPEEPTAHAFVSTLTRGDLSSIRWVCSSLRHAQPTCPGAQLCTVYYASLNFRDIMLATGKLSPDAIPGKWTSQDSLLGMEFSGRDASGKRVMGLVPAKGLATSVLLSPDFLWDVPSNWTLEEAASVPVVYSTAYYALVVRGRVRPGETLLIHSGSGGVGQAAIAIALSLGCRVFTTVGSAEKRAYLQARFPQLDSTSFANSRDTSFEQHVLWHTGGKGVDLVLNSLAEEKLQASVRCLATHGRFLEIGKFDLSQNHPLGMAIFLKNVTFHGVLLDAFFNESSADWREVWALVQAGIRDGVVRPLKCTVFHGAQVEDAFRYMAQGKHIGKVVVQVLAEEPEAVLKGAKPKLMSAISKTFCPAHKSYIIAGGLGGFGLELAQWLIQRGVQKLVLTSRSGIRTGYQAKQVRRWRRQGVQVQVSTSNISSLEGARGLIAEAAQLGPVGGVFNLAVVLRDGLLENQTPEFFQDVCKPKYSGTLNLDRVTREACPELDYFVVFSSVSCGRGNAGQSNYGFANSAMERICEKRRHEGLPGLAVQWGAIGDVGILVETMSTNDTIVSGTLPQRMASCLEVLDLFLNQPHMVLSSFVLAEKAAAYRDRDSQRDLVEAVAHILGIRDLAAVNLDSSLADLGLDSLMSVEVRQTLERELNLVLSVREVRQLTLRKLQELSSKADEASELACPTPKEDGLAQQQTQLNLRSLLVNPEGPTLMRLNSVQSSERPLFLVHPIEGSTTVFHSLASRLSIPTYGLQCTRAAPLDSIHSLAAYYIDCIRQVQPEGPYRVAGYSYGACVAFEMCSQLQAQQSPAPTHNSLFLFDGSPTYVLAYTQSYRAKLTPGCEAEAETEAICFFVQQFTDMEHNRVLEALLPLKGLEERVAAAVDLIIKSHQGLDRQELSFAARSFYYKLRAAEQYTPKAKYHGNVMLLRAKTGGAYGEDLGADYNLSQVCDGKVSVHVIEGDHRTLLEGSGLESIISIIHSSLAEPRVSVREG

Usually AC50 stands for the concentration giving half of the maximal activity seen. `CC(C)NC(=O)N1CC(=O)N(c2cc(Cl)cc(Cl)c2)C1=O`: the half-maximal activity concentration (AC50) in [1] was 16.9 µM (active); in assay [3], 16.2 µM (active); in [6], 23.8 µM (active); in [7] it was 13.3 µM (active); in assay [8], 5.2 µM (active); in [10], 7.56 µM (active). Also, the values for the AC50 in assay [11], in assay [12] and in [15] were 3.58 µM (active), 26.3 µM (active) and 15 µM (active), respectively. For the same compound, the result in assay [2], in [4], in assay [5], in assay [9], in [13] and in [14] was inactive.

Take `CN/C(=N\[N+](=O)[O-])NCc1cnc(Cl)s1`: the outcome in assay [1], in assay [2], in [4], in assay [5], in [6] and in assay [7] was inactive. Besides, the call in assay [8], in assay [16], in assay [17], in [9], in [10] and in assay [11] was inactive. Further, the call in assay [13], in assay [14] and in assay [18] was inactive. Moreover, the AC50 in assay [3] is 50 µM (active); in assay [15], 28.6 µM (active).

Take `CCCN(CC)CC1COC2(CCC(C(C)(C)C)CC2)O1` (centres undefined): the values for the AC50 in [1], in assay [3] and in [8] were 0.38 µM (active), 0.274 µM (active) and 50 µM (active), respectively. The outcome in [2], in assay [4], in assay [5], in assay [6], in [7] and in assay [9] was inactive. Besides, the compound was called inactive in assay [10], in assay [13], in [14], in [18] and in assay [15].

As for `COCC(=O)N(c1c(C)cccc1C)C(C)C(=O)OC` (centres undefined), the result in [1], in assay [2], in assay [3], in [5], in [6] and in assay [7] was inactive. Also, the outcome in assay [19], in assay [8], in assay [9], in assay [10], in assay [13] and in [14] was inactive. Also, the result in [15] was inactive. The AC50 in assay [4] is 0.0815 µM (active).

In the case of `CCN(CC)c1nc(C)cc(OP(=S)(OC)OC)n1`, the results for the AC50 in assay [1], in [3] and in [8] were 45.8 µM (active), 27.4 µM (active) and 31.1 µM (active), respectively. Further, the compound was classed as inactive in assay [2], in [4], in assay [5], in assay [6], in [7] and in assay [16]. Moreover, the call in assay [9], in assay [10], in [13], in assay [14] and in assay [15] was inactive.
